Measured values published in PubChem BioAssay (NCATS).
Values joined by “and” are separate entries in the source; they are usually repeats but may differ in a detail not shown here. Equal values may be shown once. Results filed as inconclusive are left out. Active and inactive are the calls of the source. Unless noted, calls come from the whole dose curve; as a rule, active = well fitted curve in the direction sought with a large enough effect; inconclusive = small, poorly fitted or top-dose-only effect, or another doubt; inactive = no such curve, though single readings can be large; an effect the other way counts as inactive or inconclusive.

Columns and labels:
[1] = Cell Viability - Hek293 (AID 427;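 active = compounds whose dose-response curve shows a full or clear partial loss of cell viability, called from curve shape rather than a numeric limit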;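 note: potency is the fitted concentration of half-maximal effect; cells exposed to compound for 40 hours at 37 °C before reading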); details: qHTS
Summary of the method: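 qHTS, human embryonic kidney (adenovirus-transformed) cells; 40 hr cpd, 37 °C; CellTiter-Glo ATP luminescence. Norm: DMSO = 0, 100 uM tamoxifen = 100% inhibition. Hill-fit AC50.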

[2] = Cell Viability - SK-N-SH (AID 435; calls by dose curve;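 note: potency is the fitted concentration of half-maximal effect; compound exposure lasted 40 h at 37 °C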); details: SK-N-SH neuroblastoma cell viability qHTS
Summary of the method: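 SK-N-SH neuroblastoma cells (1500/well) treated 40 h at 37 °C in complete medium; viability read as cellular ATP by CellTiter-Glo luminescence. Normalized to DMSO and 100 uM tamoxifen; AC50 from Hill fits of qHTS concentration-response.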

[3] = Cell Viability - N2a (AID 540); details: N2a mouse neuroblastoma cell viability; activity change, negative = cytotoxicity: at 92.2 µM (top of the series);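 note: plate controls were DMSO alone for no effect and tamoxifen control for full effect; nearly all actives have a fitted effect of over 45% in size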
Summary of the method: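 First, 1500 N2a cells per well incubate 5 hr at 37 °C; next, compounds are added and incubated 40 hr at 37 °C; finally CellTiter-Glo is added and luminescence read after 20 min, with AC50 derived by Hill modeling.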

[4] = Cell Viability - SH-SY5Y (AID 544); details: SH-SY5Y neuroblastoma cell viability; viability change, negative = cytotoxic: at 92.2 µM (top of the series); note: nearly all actives have a fitted effect of over 55% in size; note: potency is the fitted concentration of half-maximal effect;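 for viability change, negative = cytotoxic: 0% = DMSO alone and -100% = 100 µM tamoxifen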
Summary of the method: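 Cytotoxicity is scored as a concentration-dependent fall in intracellular ATP in human SH-SY5Y cells treated 40 hr in complete culture medium. Potency is expressed as AC50 from a Hill equation fit.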

[5] = Cell Viability - Renal Proximal Tubule (AID 545); details: renal proximal tubule cells viability, primary cells of rat origin; activity change, negative = cytotoxicity: at 91.7 µM (top of the series);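 note: 0% = DMSO only and -100% = 100 µM tamoxifen; nearly all actives have a fitted effect of over 40% in size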
Summary of the method: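 Rat renal proximal tubule primary cells, 1000/well, exposed to compounds for 40 hr at 37 °C in complete medium; cellular ATP read by CellTiter-Glo luminescence. AC50 from concentration-response fitted with standard Hill equation.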

[6] = Cell Viability - LYMP2-001 (AID 921); details: LYMP2-001 lymphoblastoid cell viability; series mostly up to 92.2 µM;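 note: 0% = DMSO only and full inhibition = tetraoctylammonium bromide control wells; nearly all actives have a fitted effect of over 70% in size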
Summary of the method: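 Human lymphoblastoid LYMP2-001 cells, 2500 per well, in complete medium, treated 24 h at 37 C. Viability from cellular ATP by CellTiter-Glo luminescence; AC50 from Hill-equation fits of qHTS concentration-response.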

[7] = MultiTox-Fluor Cytotoxicity Assay - LYMP1-002 - Dead Cells (AID 960); details: LYMP1-002 lymphoblastoid cells, dead-cell protease fluorescence; series mostly up to 46.1 µM;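 note: cells exposed to compound for 16 h at 37 °C; 0% = DMSO and 100% = tetraoctylammonium bromide; nearly all actives have a fitted effect of over 60% in size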
Summary of the method: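 Acute cytotoxicity in a human lymphoblastoid line is scored as rising dead-cell protease signal after 16 hr exposure at 37 C, measured fluorometrically (485/520).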

[8] = Cell Viability - LYMP2-005 (AID 967); details: LYMP2-005 lymphoblastoid cell viability; series mostly up to 92.2 µM;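 note: plate controls were DMSO only for no effect and 92 µM tetraoctylammonium bromide control for full effect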
Summary of the method: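 Human lymphoblastoid LYMP2-005 cells, 2,500 per well in complete medium, rested 5 h at 37C then compound-treated 24 h at 37C. Intracellular ATP read by CellTiter-Glo luminescence after 30 min at room temperature; AC50 from Hill-equation fits of concentration-response data.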

[9] = Cell Viability - LYMP2-009 (AID 968); details: LYMP2-009 lymphoblastoid cell viability; series mostly up to 92.2 µM;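 note: 0% = DMSO alone and the full-kill end = tetraoctylammonium bromide at 92 µM; nearly all actives have a fitted effect of over 55% in size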
[10] = Cell Viability - LYMP2-015 (AID 971); details: LYMP2-015 lymphoblastoid cell viability; series mostly up to 92.2 µM;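 note: 0% = DMSO only and full effect = 92 µM tetraoctylammonium bromide; nearly all actives have a fitted effect of over 55% in size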
Summary of the method: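 Acute toxicity was scored as a concentration-dependent drop in intracellular ATP in lymphoblastoid cells after 24 hr compound exposure in complete medium. Detection used CellTiter-Glo luciferase luminescence.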

[11] = Cell Viability - LYMP2-017 (AID 972); details: LYMP2-017 lymphoblastoid cell viability; series mostly up to 92.2 µM;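 note: cells exposed to compound for 24 hours at 37 °C; % is set by controls: 0 for no effect and ±100 for the full control effect; nearly all actives have a fitted effect of over 55% in size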
Summary of the method: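 Steps: plate 2500 lymphoblastoid cells per well; incubate 5 hr at 37 C; add compound across a concentration series and incubate 24 hr at 37 C; add CellTiter-Glo and read luminescence after 30 min at room temperature; fit Hill curves for AC50.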

[12] = Cell Viability - LYMP2-019 (AID 973); details: LYMP2-019 lymphoblastoid cell line viability; series mostly up to 92.2 µM
Summary of the method: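 Cells plated at 2500/well and allowed 5 hr at 37 C before compound addition. After 24 hr incubation, CellTiter-Glo reagent was added, plates sat 30 min at room temperature, and luminescence was recorded.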

[13] = Cell Viability - LYMP2-010 (AID 981); details: LYMP2-010 lymphoblastoid cell viability, qHTS; series mostly up to 92.2 µM
Summary of the method: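 Acute toxicity is scored as a concentration-dependent loss of cellular ATP in human lymphoblastoid cells after 24 hr compound exposure in complete medium. Tetraoctylammonium bromide is the positive control.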

[14] = qHTS assay for small molecule agonists of retinoid X receptor alpha signaling (AID 588544; calls by dose curve); details: HEK293T RXRa-UAS-bla, beta-lactamase reporter, 18 h; 530 nm emission
[15] = biological target: Retinoic acid receptor RXR-alpha (Homo sapiens) (UniProt P19793); assay: as above; details: HEK293T RXRa-UAS-bla, beta-lactamase reporter, 18 h; series mostly up to 76.7 µM
[16] = qHTS assay for small molecule disruptors of the mitochondrial membrane potential - 1 hr assay (AID 651754; calls by dose curve; note: nearly all actives have a fitted effect of over 35% in size; note: potency is the fitted concentration of half-maximal effect); details: series mostly up to 92.2 µM
Summary of the method: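 Steps: seed HepG2 cells and let attach overnight; pin-transfer compound or vehicle; incubate 1 hr at 37C; add Mito-MPS dye for 30 min; read two-channel fluorescence for monomer and aggregate forms.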

[17] = qHTS assay for small molecule disruptors of the mitochondrial membrane potential - 5 hr assay (AID 651755; calls by dose curve; note: nearly all actives have a fitted effect of over 40% in size; note: potency is the fitted concentration of half-maximal effect); details: JC-1-type ratio dye; series mostly up to 92.2 µM
Summary of the method: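 HepG2 cells, attached overnight at 37C, were exposed to compound or DMSO for 5 hr at 37C, 5% CO2. Mito-MPS dye was then added for 30 min, and fluorescence read at 490/535 nm (monomers) and 540/590 nm (aggregates).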

[18] = qHTS assay for small molecule agonists of the antioxidant response element (ARE) signaling pathway measured by Nrf2-dependant transcriptional activity (AID 720636; active = well fitted curve in the direction sought with a large enough effect in the repeat runs; an effect the other way counts as inactive or inconclusive;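 note: HepG2 cells with an ARE-driven luciferase reporter; % of control where 0% means no effect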); details: ARE-luc HepG2, Nrf2 luciferase reporter, 16 h; series mostly up to 92.4 µM
Summary of the method: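 Attachment 6 hr at 37 C, then compound versus DMSO vehicle for 16 hr in ARE-luc HepG2 cells (1% dialyzed FBS); luminescence recorded 30 min after ONE-Glo addition at room temperature.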

[19] = biological target: Nuclear receptor subfamily 1 group I member 2 (Rattus norvegicus) (UniProt Q9R1A7); assay: qHTS assay for small molecule activators of the rat pregnane X receptor (rPXR) signaling pathway (AID 651751; call rule not given here; note: 0% is about no effect); details: rPXR reporter cells, luciferase (One-Glo), 24 h
[20] = biological target: Thyroid hormone receptor beta (Homo sapiens) (UniProt P10828); assay: qHTS assay for small molecule agonists of thyroid hormone receptor beta signaling (AID 588545; calls by dose curve); details: TR-UAS-bla GripTite HEK 293, beta-lactamase ratio, agonist mode, 18 h; series mostly up to 76.7 µM
Summary of the method: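 Agonist activity was read as beta-lactamase CCF4 fluorescence (405 ex, 460/530 em), scaled between DMSO (0%) and 10 nM T3 (100%), then Hill-fitted for EC50 and efficacy. HEK 293 TR-UAS-bla cells in 2% charcoal/dextran FBS medium were exposed 18 h at 37 C.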

Chain of Nuclear receptor subfamily 1 group I member 2 (Rattus norvegicus) (Q9R1A7 whole entry, looked up): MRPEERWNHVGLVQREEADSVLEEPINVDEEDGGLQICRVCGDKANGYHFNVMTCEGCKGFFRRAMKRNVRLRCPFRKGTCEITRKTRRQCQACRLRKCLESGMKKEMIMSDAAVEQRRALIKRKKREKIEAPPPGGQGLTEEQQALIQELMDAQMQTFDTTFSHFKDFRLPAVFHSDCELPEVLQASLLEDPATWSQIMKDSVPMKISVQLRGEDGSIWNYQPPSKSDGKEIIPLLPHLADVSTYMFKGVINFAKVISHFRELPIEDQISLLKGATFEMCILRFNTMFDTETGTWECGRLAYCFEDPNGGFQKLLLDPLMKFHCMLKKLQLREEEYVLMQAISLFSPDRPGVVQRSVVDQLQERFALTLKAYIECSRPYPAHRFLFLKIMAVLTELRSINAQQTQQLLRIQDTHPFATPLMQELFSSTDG
Chain of Retinoic acid receptor RXR-alpha (Homo sapiens) (P19793 whole entry, looked up): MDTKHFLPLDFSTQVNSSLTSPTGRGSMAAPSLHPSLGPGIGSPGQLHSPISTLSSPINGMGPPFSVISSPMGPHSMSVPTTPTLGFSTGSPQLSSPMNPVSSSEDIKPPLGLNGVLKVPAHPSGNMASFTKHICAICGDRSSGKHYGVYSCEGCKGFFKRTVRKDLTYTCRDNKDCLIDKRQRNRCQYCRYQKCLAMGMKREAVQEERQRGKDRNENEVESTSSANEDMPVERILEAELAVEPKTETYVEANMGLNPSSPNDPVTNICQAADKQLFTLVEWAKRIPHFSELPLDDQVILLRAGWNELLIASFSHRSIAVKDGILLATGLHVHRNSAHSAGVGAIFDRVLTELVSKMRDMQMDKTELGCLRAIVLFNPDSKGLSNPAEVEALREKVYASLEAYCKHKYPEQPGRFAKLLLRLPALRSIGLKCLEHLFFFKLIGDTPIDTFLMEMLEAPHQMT
Chain of Thyroid hormone receptor beta (Homo sapiens) (P10828 whole entry, looked up): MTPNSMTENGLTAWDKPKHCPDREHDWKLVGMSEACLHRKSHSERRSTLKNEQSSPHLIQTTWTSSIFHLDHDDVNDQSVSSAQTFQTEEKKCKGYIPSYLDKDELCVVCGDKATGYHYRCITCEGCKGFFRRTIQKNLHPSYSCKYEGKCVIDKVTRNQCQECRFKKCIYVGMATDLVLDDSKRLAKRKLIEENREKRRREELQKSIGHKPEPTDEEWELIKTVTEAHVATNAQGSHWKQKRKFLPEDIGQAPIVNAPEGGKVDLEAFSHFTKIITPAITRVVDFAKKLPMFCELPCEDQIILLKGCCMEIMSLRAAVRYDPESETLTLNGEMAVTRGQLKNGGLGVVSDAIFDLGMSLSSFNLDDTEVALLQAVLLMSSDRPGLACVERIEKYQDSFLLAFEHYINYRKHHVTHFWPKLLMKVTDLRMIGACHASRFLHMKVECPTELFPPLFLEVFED

Cc1ccc(C(=O)O)cc1[N+](=O)[O-]
0.231%: max response [14]
inactive: Potency [1] > 92 µM | Potency [2] > 92 µM | activity change, negative = cytotoxicity [3] 4.91% | Potency [4] | Potency [5] | Potency [6] | Potency [7] | Potency [8] | Potency [9] | Potency [10] | Potency [11] | Potency [12] | Potency [13] | Potency [15] | Potency [16] | Potency [17] | Potency [18] | max response [19] 1.55%

OCC(CBr)(CBr)CBr
-4.28%: max response [14]
inactive: Potency [1] > 92 µM | Potency [2] > 92 µM | Potency [4] | Potency [5] | Potency [6] | Potency [8] | Potency [9] | Potency [10] | Potency [11] | Potency [12] | Potency [13] | Potency [15] | Potency [20] | Potency [16] | Potency [17] | Potency [18] | max response [19] 6.71%

Cc1ccc2ccc3cccc4ccc1c2c34
-15.6%: max response [14]
inactive: Potency [1] > 92 µM | Potency [2] > 92 µM | activity change, negative = cytotoxicity [3] -16.7% | Potency [4] | Potency [5] | Potency [6] | Potency [8] | Potency [9] | Potency [10] | Potency [11] | Potency [12] | Potency [13] | Potency [15] | Potency [20] | max response [19] 10%

Cc1ccc(N)cc1[N+](=O)[O-]
4.03%: max response [14]
inactive: Potency [1] > 92 µM | Potency [2] > 92 µM | activity change, negative = cytotoxicity [3] -8.48% | Potency [4] | Potency [5] | Potency [6] | Potency [8] | Potency [9] | Potency [10] | Potency [11] | Potency [12] | Potency [13] | Potency [15] | Potency [20] | Potency [16] | Potency [17] | Potency [18] | max response [19] -0.278%

CC(C)COC(=O)COc1cc(Cl)c(Cl)cc1Cl
-5.32%: max response [14]
inactive: Potency [1] > 92 µM | Potency [2] > 92 µM | activity change, negative = cytotoxicity [3] 8.53% | Potency [4] | Potency [5] | Potency [6] | Potency [7] | Potency [8] | Potency [9] | Potency [10] | Potency [11] | Potency [12] | Potency [13] | Potency [15] | Potency [20] | Potency [18] | max response [19] -2.47%

CCOc1ccc2nc(N)sc2c1
1.63%: max response [14]
inactive: Potency [1] > 92 µM | Potency [2] > 92 µM | activity change, negative = cytotoxicity [3] -2.03% | Potency [4] | Potency [5] | Potency [6] | Potency [7] | Potency [8] | Potency [9] | Potency [10] | Potency [11] | Potency [12] | Potency [13] | Potency [15] | Potency [20]

CCCCCCc1ccc(-c2ccc(C#N)cc2)cc1
-25.6%: max response [14]
inactive: Potency [1] > 92 µM | Potency [2] > 92 µM | activity change, negative = cytotoxicity [3] -10.7% | Potency [4] | Potency [5] | Potency [7] | Potency [8] | Potency [9] | Potency [10] | Potency [11] | Potency [12] | Potency [13] | Potency [15] | Potency [20] | Potency [16] | Potency [17] | Potency [18] | max response [19] -10.6%

COc1ccc(C(=O)Nc2ccccc2)cc1[N+](=O)[O-]
inactive: Potency [1] > 92 µM | Potency [2] > 92 µM | activity change, negative = cytotoxicity [3] -4% | Potency [5] | Potency [6] | Potency [8] | Potency [9] | Potency [10] | Potency [12] | Potency [13] | Potency [20]
active: Potency [16] 33.5 µM | Potency [17] 37.6 µM

O=C(O)c1ccc([N+](=O)[O-])cc1
-0.875% and -5.25%: max response [14]
inactive: Potency [1] > 92 µM | Potency [2] > 92 µM | activity change, negative = cytotoxicity [3] 9.32% | Potency [4] | Potency [5] | Potency [6] | Potency [7] | Potency [8] | Potency [9] | Potency [10] | Potency [11] | Potency [12] | Potency [13] | Potency [15] | Potency [20] | Potency [16] | Potency [17] | Potency [18] | max response [19] -2.43% and -1.7%

CCCCCCCCC1CO1 (centres undefined)
-17.5%: max response [14]
inactive: Potency [1] > 92 µM | Potency [2] > 92 µM | activity change, negative = cytotoxicity [3] -1.38% | Potency [4] | Potency [5] | Potency [6] | Potency [7] | Potency [8] | Potency [9] | Potency [10] | Potency [11] | Potency [12] | Potency [13] | Potency [15] | Potency [20] | Potency [16] | Potency [17] | Potency [18] | max response [19] -2.96%

CC(C)OCC1CO1 (centres undefined)
inactive: Potency [1] > 92 µM | Potency [2] > 92 µM | activity change, negative = cytotoxicity [3] -7.39% | Potency [4] | Potency [5] | Potency [6] | Potency [8] | Potency [9] | Potency [10] | Potency [11] | Potency [12] | Potency [13] | Potency [15] | Potency [20] | Potency [16] | Potency [17] | Potency [18] | max response [19] 3.69%
-12.5%: max response [14]

O=CC(=O)c1ccccc1
-0.232%: max response [14]
inactive: Potency [1] > 92 µM | Potency [2] > 92 µM | activity change, negative = cytotoxicity [3] 5.07% | Potency [4] | Potency [5] | Potency [7] | Potency [8] | Potency [12] | Potency [13] | Potency [15] | Potency [16] | Potency [17] | Potency [18] | max response [19] 11.8%

O=Nc1ccc(Nc2ccccc2)cc1
active: Potency [1] 30.8 µM | Potency [2] 11.5 µM | activity change, negative = cytotoxicity [3] -115% | Potency [4] 2.51 µM
inactive: Potency [20] | Potency [16] | Potency [17]
